Compound activity from PubChem BioAssay.
This excerpt belongs to a sample that is enriched for hits.
Pf Dd2 growth – qHTS Primary assay for Inhibitors of Plasmodium falciparum Dd2 growth in vitro. P. falciparum Dd2 growth, SYBR Green, 72 h. Potency, µM (series often up to 28.9 µM), for inactives: top-dose activity, negative = inhibition, hits mostly inhibitors. hit rate 4.3% among 120,000; active = well fitted inhibition curve with a large enough effect;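 note: plate controls were DMSO vehicle for no effect and reference drug for full effect; nearly all actives have a fitted effect of over 65% in size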
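Infected erythrocytes (Dd2, 0.3% parasitemia, 2.5% hematocrit final) are added to compound in RPMI-1640/Albumax II medium, grown 72 h at 37C in low oxygen, then lysed with saponin/Triton-X containing SYBR Green and read by fluorescence.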
* = called active by the depositor; i = inactive; ! = not confirmed by another sample; [ ] = another dose, or the depositor's remark. Potency is the fitted concentration of half-maximal effect.

SMILES	Pf Dd2 growth
COc1ccccc1-c1cnc(NC(=O)c2cccnc2)c2c1CCO2	20%[44.1 µM]
O=C(c1ccc(F)cc1)N1CCC(c2nc3ccccc3o2)CC1	13%
O=C1[C@@H]2C[C@@H](CN2C(=O)Cc2ccccc2)Oc2ccccc2N1CC1CC1	-22%[44.1 µM]
COc1cccc(CC(=O)N2CCCn3nc(C)c(-c4ccccc4Oc4ccccc4)c32)c1	13µM*
CCCCc1cc(C[C@H]2CNCC[C@H]2CC(=O)N2CCCCC2)no1	i
CC(=O)Nc1cccc(-c2n[nH]c3c2CC(=O)N(Cc2ccccc2)C3)c1	-16%[44.1 µM]
COc1cccc(C2C(C(=O)Nc3ccccc3)=C(C)Nc3nnnn32)c1OC (configuration not stated)	-25%
O=C(c1cc(Cl)ccc1F)N1CCC(n2cc(-c3nc(C4CC4)no3)nn2)C1 (configuration not stated)	i
CCN(CC)Cc1ccc2c(c1)CN(C(=O)c1cncc(Br)c1)CCO2	8.9µM*
Cc1noc(C2CCCCCN2C(=O)c2ccco2)n1 (configuration not stated)	-22%
O=C1CC(c2ccccc2C(F)(F)F)c2c(c3ccccc3[nH]c2=O)O1 (configuration not stated)	5%
Cc1ccc(S(=O)(=O)c2nnn3c2nc(N2CCC(C(N)=O)CC2)c2cc(Cl)ccc23)cc1C	-16%
CC(C)(C)OC(=O)N1CCC(c2c(C(=O)Nc3ccc4c(c3)OCCO4)cnn2-c2ccccc2)CC1	7.9µM*
NC(=O)CN1C(=O)C2(SCC(=O)N2c2cccc(F)c2)c2ccccc21 (configuration not stated)	13%
COCCS(=O)(=O)c1ncc(CN(CCO)Cc2ccccc2)n1Cc1ccccc1	-24%
Cc1cccc(CNC(=O)c2ccc3c(c2)N(C)C2CCCCN2C3=O)c1 (configuration not stated)	4µM*
O=C(NC1CCCCC1)N1CCC(N2C(=O)C3(CCCCC3)C2c2ccncc2)CC1 (configuration not stated)	5µM*
COc1ccc(C(=O)N2CCCC(n3cc(-c4nc(C(C)C)no4)nn3)C2)cc1 (configuration not stated)	13µM*
O=C(NCc1ccccc1)C1CCN(C(=O)c2ncn3c2COC(c2ccc(Cl)cc2)C3)CC1 (configuration not stated)	-1%
CCNC(=O)O[C@@H]1CC[C@]2(C)C(CC[C@@H](O)[C@H]2CC(=O)NCc2ccc(F)cc2)[C@]1(C)CO (some centres not stated)	-5%
Cc1ccc(C(=O)N2CCN(C(=O)c3nnn4c3COC(c3ccc(Cl)cc3)C4)CC2)s1 (configuration not stated)	2.8µM*
Cc1cc(C(=O)N[C@@H]2CN(Cc3cccnc3)C[C@H]2CN(C)C)no1	18%
CCOC(=O)c1c(NC(=O)CS(=O)(=O)c2ccc(C)cc2)sc2c1CCCCC2	43%
COc1ccc(NC(=O)N2CCC(Oc3ncccc3C(=O)N3CCOCC3)C2)cc1 (configuration not stated)	21%
O=C(Nc1nccs1)c1ccc2c(c1)OCCN(c1cccc(OC(F)(F)F)c1)C2	-8%[44.1 µM]
SMILES	Pf Dd2 growth
CCc1ccc2oc(-c3cc(NC(=O)c4cccs4)ccc3Cl)nc2c1	-16%
COc1cc(NC(=O)C2CCCCC(=O)N2)cc(OC)c1 (configuration not stated)	-14%
CN(C)c1cc(N2CCCC(NC(=O)c3ccco3)C2)ncn1 (configuration not stated)	33%[5.79 µM]
COc1ccccc1-c1nnc2n1C(C(=O)NCCc1ccc(Cl)cc1)CC2 (configuration not stated)	1.8µM*
Cc1cccc(OCC2CCCN(C(=O)c3ccc4nc(C)cn4c3)C2)c1 (configuration not stated)	-4%
COc1cccc(N2C(=O)NC(=NC3CCCCC3)C23CCN(Cc2cccn2C)CC3)c1	-20%
COc1ccc(CN2CC3(COCC2=O)CN(c2ccc(C(F)(F)F)cn2)C3)cc1F	i
O=C(O)C1CCc2nc(N3CCN(C(=O)C4CCC4)CC3)sc2C1 (configuration not stated)	-20%
CCCCCCN(CCC(=O)NCc1ccccc1)C(=O)c1ccoc1	-1%
O=C(NC1C[C@H]2CC[C@@H](C1)N2C(=O)C1CCC1)c1ccc(F)cc1 (some centres not stated)	-4%
CCS(=O)(=O)N(C1CC1)C1CCOC2(CCN(C(=O)c3ccc(F)cc3)CC2)C1 (configuration not stated)	45%
CCCS(=O)(=O)N[C@@H]1CN(C)C[C@H]1CN(C)C	16%
CCOc1ccc(C(=O)NCc2nc3cccnc3n2Cc2ccc(F)cc2)cc1OCC	i
C=CCN1CCC2(CCC1=O)CN(C1CCN(CC)CC1)CCN2C (configuration not stated)	-2%
CN1CCCCCCN(C(=O)c2ccnn2C)[C@H]2CCC[C@H]2C1=O	2%
COc1cc2c(cc1OC)C(CNC(=O)c1ccccc1C)N(C(=O)Nc1cccc(C)c1)CC2 (configuration not stated)	i
CCCNC(=O)c1ccc(S(=O)(=O)NCCN2CCNC2=O)cc1	4%
Cn1cccc1CN1CCC2(C1)C(=NC1CCCC1)NC(=O)N2c1cccnc1 (configuration not stated)	11%
CCn1ccnc1CN(C)c1cc(C2CC(N)C2)nc(COC)n1 (configuration not stated)	-18%
O=c1[nH]c(C2CCCN(Cc3ccc(-c4ccccc4)cc3)C2)nc2ccc(F)cc12 (configuration not stated)	8.9µM*!
COCC(=O)N1CCC2(C1)C(=O)N(CCc1ccccc1)c1ccccc12 (configuration not stated)	-25%
CC(=O)N1CCc2nc(-c3ccc(Cl)cc3)nc(-c3ccccc3)c2C1	-16%
CC(=O)C1=C(c2ccc(Cl)c(Cl)c2)N(C(C)=O)n2c(C)nnc2S1	2.8µM*
COc1ncccc1-c1cnc2[nH]cc(CC(=O)Nc3ccncc3)c2c1	i
O=C(O)C[C@@H]1CCN(C(=O)c2ccc(C(F)(F)F)cc2)C[C@@H]1CCN1CCN(c2ccccn2)CC1	-22%
SMILES	Pf Dd2 growth
COc1ccc(OC)c(NC(=O)CN(c2ccccc2OC)S(=O)(=O)c2ccc(C)cc2)c1	i
CCN1Cc2ccccc2NC(=O)C12CCNC2 (configuration not stated)	-19%
COc1ccccc1C(=O)NCc1c[nH]c2ncccc12	-8%[44.1 µM]
O=C(CSc1nc(=O)[nH]c2c1CCC2)NCc1ccccc1	10%
Cc1ccc(C)c(NC(=O)Cn2c(=O)n(Cc3ccc4c(c3)OCO4)c(=O)c3ccc(C(=O)NC4CCCCC4)cc32)c1	i
Cc1cccc(-c2nc(SCc3cc(=O)c4cccc(F)c4[nH]3)n[nH]2)c1	45%
C#CCN(C)Cc1nc(C2(O)CCN(Cc3ccccc3C(F)(F)F)CC2)cs1	-32%[44.1 µM]
CCOC(=O)C1=C(C)N=C2SC=C(CC(=O)NCC3CC3)N2C1c1cc(OC)ccc1OC (configuration not stated)	i
Cc1ccccc1CSc1nc2cc(C(=O)NC3CCCC3)ccc2c(=O)n1Cc1ccccc1	i
CCOC(=O)c1c(Nc2ccc(F)cc2)nnc(-c2ccccc2)c1-c1ccccc1	-29%
Cc1cccc(Cn2nnc3c(=O)[nH]c(C4CCCN(C(=O)c5ccc(C(C)(C)C)cc5)C4)nc32)c1 (configuration not stated)	1µM*
CN(Cc1ccccc1)C(=O)[C@H]1O[C@H](CCN2CCN(Cc3ccccc3)CC2)CC[C@@H]1O	4.5µM*
Cc1nnc2ccc(NCc3ccc(F)cc3)nn12	-9%
O=C(C1CCC1)N1CCC(N2C(=O)C(O)C23CCCCC3)CC1 (configuration not stated)	8%
Cn1cc([C@@H](NC(=O)CN2CCOc3ccccc3C2)C2CC(O)C2)cn1 (some centres not stated)	2%
O=C(c1ccc2c(c1)N(Cc1ccccc1F)C(=O)c1ccccc1S2=O)N1CCN(c2ccccc2)CC1 (configuration not stated)	-2%
Cc1cccc(OCCCSc2nc(-c3ccc(C(C)(C)C)cc3)nc3cc(=O)[nH]n23)c1C	10µM*
COc1ccc(N2C(=O)C3(CCCCC3)C2C(=O)NCCN2CCc3ccccc3C2)cc1 (configuration not stated)	8.9µM*
CC1=C[C@@H](CNC(=O)c2cccnc2)[C@H](C(C)C)C[C@H]1CC(=O)N1CCN(C)CC1	i
CC(C)CNC(=O)c1cc(C2CC2)nc2onc(C3CCNC3)c12 (configuration not stated)	-8%
